Screen size: about 320,000 compounds; about 7,600 (2.4%) were called active. Roughly 3% stayed inconclusive and do not appear here. For the sample, actives were picked, then their nearest neighbours and some compounds at random. Unmarked numbers belong to inactive results. The call rests on the fitted dose curve; in most records, active means well fitted activation curve with a large enough effect; inconclusive means small, poorly fitted or top-dose-only effect; inactive means no such curve, though single readings can be large or run the other way.
Experiment: qHTS Assay for NPC1 Promoter Activators; further: nearly all actives have a fitted effect of over 60% in size;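 on activation: reporter is driven by a mutant NPC1 promoter; % of control where 0% means no effect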
Details: Huh7 NPC1 promoter luciferase reporter, 24 h; series mostly up to 9.22 µM; activation: at the top concentration
Summary of the method: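 Huh7 reporter cells (NPC1 promoter driving luciferase) are dosed with compound for 24 h at 37 °C, 5% CO2; luciferase detection reagent is then added and luminescence measured after 10 min at ambient temperature.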
Potency means the concentration at half of the fitted maximal effect.

SMILES	activation	Potency
Cc1ccc(C)c(NC(=O)C(c2ccccc2)N2CCN(CC(=O)NC3CC3)CC2)c1 (stereo not drawn)	-2.67%	–
O=C(C[n+]1cc(Br)cc2ccccc21)c1ccc(F)cc1	-1.7%	–
COc1ccccc1-c1sc2ccccc2c1-c1ccc(C(C)=O)cc1	17.3%	–
CN(Cc1cccs1)C(=O)CN1C(=O)c2ccccc2S1(=O)=O	-0.831%	–
C=CCNC(=O)c1ccc(C)c(Br)c1	-3.13%	–
S=C(NNC(=S)NC1CC2CCC1C2)NC1CC2C=CC1C2 (stereo not drawn)	-0.848%	–
CC(=O)Nc1ccc(-c2nc3ccccc3o2)cc1	–	1.12 µM (active)
Cc1ccc(-n2cc3ccc([N+](=O)[O-])cc3n2)cc1	–	0.794 µM (active)
CCOc1nnc(C)c2c(C)n(-c3cccc(Cl)c3)nc12	0.78%	–
O=C(COc1ccccc1Cl)N1N=C(c2cccs2)CC1c1ccco1 (stereo not drawn)	9.28%	–
COC(=O)[C@@H]1CCCN1C(=O)c1cc(COc2cccc3cccnc23)on1	-2.83%	–
CSCCNC(=O)c1ccc2nc(Cc3ccccc3F)oc2c1	–	2.51 µM (active)
O=C(NCCc1ccccc1)c1ccc2c(c1)N(Cc1ccccc1)CCS2	-14.8%	–
O=C(NCCc1ccc(C(F)(F)F)cc1)c1ccc2c(c1)OCO2	-0.0657%	–
Cc1ccnc(NC(=O)CNC(=O)c2ccccc2)c1	3.23%	–
Cc1cc2c(=O)n(C)c(SCC(=O)c3cc4ccccc4o3)nc2s1	0.344%	–
OCCCN1c2ccccc2Nc2nnc(-c3ccccc3)cc21	–	2.24 µM (active)
O=C(NCCc1cccc(F)c1)C1CCCN(c2nc3ccccc3s2)C1 (stereo not drawn)	3.92%	–
Cc1cc(C(=O)Nc2nnc(C3CC3)s2)c(C)s1	–	3.55 µM (active)
O=C(N/N=C/c1ccc2c(c1)OCO2)C(=O)N1CCCC1	26.8%	–
COc1ccc(-c2nn(-c3ccccc3)cc2/C=C\C(=O)Nc2ccc(C(=O)O)cc2)cc1	-2.75%	–
O=C(CSC(=S)N1CCCCC1)c1c(F)cccc1F	–	1.12 µM (active)
COc1ccc(N2C(=O)CCC(C(=O)Nc3ccccn3)C2c2ccc(OC)c(OC)c2)cc1 (stereo not drawn)	0.515%	–

SMILES	activation	Potency
COC(=O)CNS(=O)(=O)c1ccc(OC)cc1	-0.291%	–
CN(C(=O)CSc1nnc(C2CC2)n1C)C1CCCc2ccccc21 (stereo not drawn)	-0.553%	–
CCc1ccccc1OCC(=O)Nc1ccc(C)c(S(=O)(=O)N2CCCCCC2)c1	0.449%	–
COc1ccc(-c2cn3ccsc3n2)cc1	–	1.58 µM (active)
O=C(NCCC1=CCCCC1)c1ccc(Cl)c([N+](=O)[O-])c1	1.81%	–
Clc1ccc2nc(CSc3ccccc3)cn2c1	–	0.501 µM (active)
O=C(CCc1ccccc1Cl)Nc1ccc(S(=O)(=O)Nc2nccs2)cc1	0.222%	–
O=C(NCCC1=CCCCC1)c1ccc(-n2cncn2)cc1	–	3.55 µM (active)
N#Cc1ccccc1NC(=O)c1cccc(COc2ccc(Cl)cc2Cl)c1	–	0.316 µM (active)
CC1(C)O[C@@H]2[C@H](O1)[C@@H](COS(=O)(=O)O)O[C@H]2n1ccc(=O)[nH]c1=O	0.649%	–
Cc1ccsc1C(=O)OCC(=O)Nc1cccc(F)c1	7.29%	–
COc1ccc(-c2sc3ccc(OC)cc3c2C#Cc2ccccn2)cc1	22%	–
O=S(=O)(c1cccc(S(=O)(=O)N2CCC(n3nnc4ccccc43)CC2)c1)N1CCCCC1	-1.28%	–
COc1ccc(C(=O)NCC2CCCCC2)cc1S(=O)(=O)N1CCCC1	-5.34%	–
CC(=O)Nc1cccc(C(=O)OCC(=O)NCc2cc(C)c(O)c(C)c2)c1	11.4%	–
CC(C)N(Cc1nnc(-c2ccccc2Br)o1)C(=O)c1cc(Cl)nc2ccccc12	-2.21%	–
CCS(=O)(=O)Nc1ccc(C(=O)NCCSc2ccccc2)cc1	29.6%	–
CCCCCCCCCCOC(=O)C[N+](C)(C)CC1CCCCC1O (stereo not drawn)	2.03%	–
COc1ccc2oc(=O)c(C(=O)N3CCCC3)cc2c1	-0.759%	–
COc1ccc(C(=O)/C=C/c2ccc(OC3CSC3)cc2)cc1	-2.72%	–
CN(CC(=O)Nc1c(Cl)cccc1Cl)C(=O)CC1OC(=O)c2ccccc21 (stereo not drawn)	-3.28%	–
CCOC(=O)c1cc2c(nc1NC(=S)Nc1ccccc1)CC(C)(CC)OC2 (stereo not drawn)	0.619%	–
C(=N/Nc1cc(N2CCOCC2)nc(N2CCOCC2)n1)/c1ccccc1	-0.933%	–

SMILES	activation	Potency
CN(CC(=O)Nc1ccc(OC(F)(F)F)cc1)C(=O)C1CCC1	-1.1%	–
O=C(CSc1nc2[nH]c(=O)[nH]c(=O)c2s1)Nc1cccc(F)c1	-6.24%	–
O=C(Cc1cccs1)Nc1nnc(C2CC2)s1	-1.03%	–
COc1ccc(NC(=S)N2N=CCC2c2ccccc2)cc1 (stereo not drawn)	–	1.41 µM (active)
COc1ccccc1Nc1nnc(SC(C)C(=O)NC2CC2)s1 (stereo not drawn)	-1.22%	–
COc1ccc(CNC(=O)CN2C(=O)NC3(CCCc4sccc43)C2=O)cc1 (stereo not drawn)	-0.775%	–
CC(=O)C[C@@H](O)CC(=O)[C@H]1OC(=O)CCCCCCc2ccccc21	-2.8%	–
CCc1ccccc1NC(=O)[C@@H]1CCC(=O)N1C1OC(=O)c2c1ccc(OC)c2OC (stereo partly drawn)	-0.58%	–
O=C(CSc1nc2ccccc2[nH]1)Nc1nc(-c2ccccc2)c(-c2ccccc2)o1	-1.2%	–
O=C(Nc1ccc2c(c1)OCCO2)C1CCCN(c2ncccn2)C1 (stereo not drawn)	–	0.398 µM (active)
Cc1nc2ccc(NC(=O)C3CCCCC3)cc2s1	19.3%	–
CCOCCn1[nH]c2ccccc2c1=O	8.92%	–
c1csc(-c2nnc(COc3ccc4c(c3)OCO4)o2)c1	27.6%	–
N#Cc1ccc(C2=CC(=O)C[C@H](c3ccc(Cl)cc3)C2)cc1	7.18%	–
Cc1ccc(NC(=O)c2csc3c2CCCC3)cc1	–	2.82 µM (active)
CN(CC(=O)Nc1ccc(F)c(F)c1F)C(=O)Cn1cnc2c1c(=O)n(C)c(=O)n2C	-0.741%	–
CN(C)/C=C(\C#N)C(=O)c1cccnc1Oc1ccc(F)cc1F	-8.2%	–
COc1cccc(NC(=O)CN(C)C(=O)c2cc(C3CC3)nn2-c2ccccc2)c1	0.0319%	–
O=C(NNC(=O)c1ccco1)Nc1ccccc1	-5.2%	–
Cc1cc(CO)nn1-c1ccc([N+](=O)[O-])cc1	-0.734%	–
CCC(=O)Nc1sc(C(=O)Nc2ccccc2)c(C)c1C(=O)OC	–	0.794 µM (active)
Cc1c(NC(=O)Nc2ccccc2)cccc1[N+](=O)[O-]	0.25%	–

Source: PubChem BioAssay AID485313 (National Center for Advancing Translational Sciences (NCATS), 2010)
